From PubChem BioAssay (Tox21)
“And” between values parts separate entries of the source, which are not always exact repeats. Equal entries are not always repeated. Results filed as inconclusive are left out. The source made the active and inactive calls. Unless noted, calls follow the shape of the full dose curve.

Assays:
[1] = qHTS assay to identify small molecule agonists of the peroxisome proliferator-activated receptor delta (PPARd) signaling pathway - cell viability counter screen (AID 743211; active = well fitted curve in the direction sought with a large enough effect in the repeat runs; an effect the other way counts as inactive or inconclusive; also: nearly all actives have a fitted effect of over 55% in size; also: potency is read from the fitted curve at half-maximal effect)
Summary of the method: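 Viability was measured as CellTiter-Glo luminescence (30 min, room temperature) in the same wells as the beta-lactamase readout. GeneBLAzer PPARd UAS-bla HEK293H cells received compound after 5 h plating and were incubated 17 h at 37 C.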

[2] = target: Peroxisome proliferator-activated receptor delta (Homo sapiens) (UniProt Q03181); assay: qHTS assay to identify small molecule agonists of the peroxisome proliferator-activated receptor delta (PPARd) signaling pathway (AID 743212)
Peroxisome proliferator-activated receptor delta (Homo sapiens), sequence (Q03181 whole entry, looked up): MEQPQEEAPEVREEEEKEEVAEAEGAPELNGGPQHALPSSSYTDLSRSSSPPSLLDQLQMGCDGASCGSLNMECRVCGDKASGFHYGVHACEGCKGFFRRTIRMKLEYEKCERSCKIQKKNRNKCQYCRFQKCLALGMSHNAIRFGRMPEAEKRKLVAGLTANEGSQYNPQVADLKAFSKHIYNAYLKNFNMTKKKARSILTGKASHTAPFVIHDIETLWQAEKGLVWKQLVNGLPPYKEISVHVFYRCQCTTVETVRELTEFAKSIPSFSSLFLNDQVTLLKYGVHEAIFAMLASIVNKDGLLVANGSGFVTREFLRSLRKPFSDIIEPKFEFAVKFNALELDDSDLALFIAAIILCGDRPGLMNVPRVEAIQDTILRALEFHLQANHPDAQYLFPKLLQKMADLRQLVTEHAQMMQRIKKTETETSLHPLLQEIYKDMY
Summary of the method: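 GeneBLAzer PPARd UAS-bla HEK293H cells (beta-lactamase reporter under UAS control), plated and rested 5 h at 37 C, then exposed to compounds in DMSO at 37 C; LiveBLAzer B/G FRET substrate added, 2 h room temperature, fluorescence read.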

[3] = qHTS assay to identify small molecule antagonists of the peroxisome proliferator-activated receptor delta (PPARd) signaling pathway - cell viability counter screen (AID 743213; active = well fitted curve in the direction sought with a large enough effect in the repeat runs; an effect the other way counts as inactive or inconclusive; also: nearly all actives have a fitted effect of over 50% in size; also: potency is read from the fitted curve at half-maximal effect)
Summary of the method: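 HEK293H cells with the PPARd UAS-bla reporter, co-treated 17 h at 37 C with compounds and L165041 (300 nM final), were lysed with CellTiter-Glo. Luminescence indicated viable cell content.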

[4] = target: Peroxisome proliferator-activated receptor delta (Homo sapiens) (UniProt Q03181); assay: qHTS assay to identify small molecule antagonists of the peroxisome proliferator-activated receptor delta (PPARd) signaling pathway (AID 743215; active = well fitted inhibition curve with a large enough effect in the signal ratio in the repeat runs, not every such curve was filed as active; the % refers to the signal ratio;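 also: cells stimulated with agonist L165041 at 300 nM final during compound exposure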; also: potency is read from the fitted curve at half-maximal effect)
Summary of the method: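 With L165041 present at 300 nM final, compounds were incubated 17 h at 37 C on PPARd UAS-bla HEK293H cells. A FRET-based beta-lactamase substrate was then applied for 2 h at room temperature and fluorescence intensity recorded.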

[5] = target: Bile acid receptor (Homo sapiens) (UniProt Q96RI1); assay: qHTS assay to identify small molecule antagonists of the farnesoid-X-receptor (FXR) signaling pathway (AID 743217; active = well fitted inhibition curve with a large enough effect in the signal ratio in the repeat runs, not every such curve was filed as active; the % refers to the signal ratio)
Bile acid receptor (Homo sapiens), sequence (Q96RI1 whole entry, looked up): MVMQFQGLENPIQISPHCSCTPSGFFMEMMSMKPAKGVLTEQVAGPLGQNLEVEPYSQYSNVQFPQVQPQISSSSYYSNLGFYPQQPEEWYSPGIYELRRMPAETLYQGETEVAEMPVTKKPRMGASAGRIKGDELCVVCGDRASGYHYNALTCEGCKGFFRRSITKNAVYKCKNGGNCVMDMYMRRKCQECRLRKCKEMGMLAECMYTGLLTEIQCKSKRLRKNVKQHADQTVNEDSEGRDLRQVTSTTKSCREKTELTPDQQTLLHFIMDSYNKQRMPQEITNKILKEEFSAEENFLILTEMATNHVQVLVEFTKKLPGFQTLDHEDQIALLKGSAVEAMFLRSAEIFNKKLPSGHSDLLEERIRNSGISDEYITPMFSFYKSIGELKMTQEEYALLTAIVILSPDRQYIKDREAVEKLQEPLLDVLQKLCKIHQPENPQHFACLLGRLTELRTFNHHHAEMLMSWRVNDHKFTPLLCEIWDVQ
Summary of the method: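 In this cell-based antagonist screen, inhibition of CDCA-driven (50 uM final) UAS-beta-lactamase expression in HEK 293T cells was measured by FRET fluorescence following 16 h compound exposure at 37 °C.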

[6] = qHTS assay to identify small molecule agonists of the farnesoid-X-receptor (FXR) signaling pathway - cell viability counter screen (AID 743218; active = well fitted curve in the direction sought with a large enough effect in the repeat runs; an effect the other way counts as inactive or inconclusive; also: nearly all actives have a fitted effect of over 45% in size; also: potency is read from the fitted curve at half-maximal effect)
Summary of the method: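 After 16 h at 37 C with test compounds, FXR-bla HEK 293T cells were given LiveBLAzer B/G substrate for 2 h at RT and then CellTiter-Glo; luminescence was taken after 30 min.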

[7] = target: Bile acid receptor (Homo sapiens) (UniProt Q96RI1); assay: qHTS assay to identify small molecule agonists of the farnesoid-X-receptor (FXR) signaling pathway (AID 743220; active = well fitted activation curve with a large enough effect in the signal ratio in the repeat runs, not every such curve was filed as active; the % refers to the signal ratio)
Summary of the method: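 Beta-lactamase reporter under UAS control in GeneBLAzer FXR HEK 293T cells (5000/well) measured with LiveBLAzer FRET substrate after 2 h at room temperature. Compound exposure lasted 16 h at 37C.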

[8] = qHTS assay to identify small molecule antagonists of the farnesoid-X-receptor (FXR) signaling pathway - cell viability counter screen (AID 743221; active = well fitted cell-killing curve with a large enough effect in the repeat runs, not every such curve was filed as active; also: nearly all actives have a fitted effect of over 50% in size; also: potency is read from the fitted curve at half-maximal effect)
Summary of the method: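 Cytotoxicity counter screen run in the FXR-bla reporter wells: HEK 293T cells exposed to compound with 50 uM (final) chenodeoxycholic acid for 16 h, 37 C, then viability measured by CellTiter-Glo luminescence after 30 min, room temperature.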

[9] = target: Vitamin D3 receptor (Homo sapiens) (UniProt P11473); assay: qHTS assay to identify small molecule agonists of the vitamin D receptor (VDR) signaling pathway (AID 743222)
Vitamin D3 receptor (Homo sapiens), sequence (P11473 whole entry, looked up): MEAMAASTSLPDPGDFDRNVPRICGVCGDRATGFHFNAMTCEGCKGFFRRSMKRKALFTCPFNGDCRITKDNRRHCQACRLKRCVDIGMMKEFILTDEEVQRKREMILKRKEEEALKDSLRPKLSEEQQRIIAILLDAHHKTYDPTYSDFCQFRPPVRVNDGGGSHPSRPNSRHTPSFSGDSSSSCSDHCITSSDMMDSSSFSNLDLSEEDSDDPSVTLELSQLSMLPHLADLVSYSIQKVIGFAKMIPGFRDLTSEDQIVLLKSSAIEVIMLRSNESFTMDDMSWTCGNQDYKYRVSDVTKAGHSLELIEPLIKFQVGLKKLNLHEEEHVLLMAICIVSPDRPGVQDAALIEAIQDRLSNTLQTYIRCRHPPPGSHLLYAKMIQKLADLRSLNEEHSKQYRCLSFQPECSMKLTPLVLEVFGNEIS
Summary of the method: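 VDR-bla cells were seeded, left 4 h, treated with compounds in DMSO for 16 h, incubated 2 h at RT with B/G FRET substrate, and read for fluorescence.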

[10] = target: Vitamin D3 receptor (Homo sapiens) (UniProt P11473); assay: qHTS assay to identify small molecule antagonists of the vitamin D receptor (VDR) signaling pathway (AID 743223; active = well fitted inhibition curve with a large enough effect in the signal ratio in the repeat runs, not every such curve was filed as active; the % refers to the signal ratio)
Summary of the method: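 Antagonist mode: compound added to VDR-bla cells alongside agonist 1alpha,25-dihydroxyvitamin D3 (3 nM final), incubation 16 h at 37C. Read-out is LiveBLAzer FRET fluorescence, 2 h at room temperature.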

[11] = qHTS assay to identify small molecule agonists of the vitamin D receptor (VDR) signaling pathway - cell viability counter screen (AID 743224; active = well fitted curve in the direction sought with a large enough effect in the repeat runs; an effect the other way counts as inactive or inconclusive; also: nearly all actives have a fitted effect of over 50% in size; also: potency is read from the fitted curve at half-maximal effect)
Summary of the method: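 Here cell health was gauged by luminescent ATP detection (CellTiter-Glo, 30 min RT) in VDR-bla cells that had been incubated with test compounds for 16 h at 37C and 5% CO2.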

[12] = qHTS assay to identify small molecule antagonists of the vitamin D receptor (VDR) signaling pathway - cell viability counter screen (AID 743225; active = well fitted curve in the direction sought with a large enough effect in the repeat runs; an effect the other way counts as inactive or inconclusive; also: nearly all actives have a fitted effect of over 50% in size; also: potency is read from the fitted curve at half-maximal effect)
Summary of the method: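 Cytotoxicity counter screen read by CellTiter-Glo luminescence (30 min, room temperature) in the same wells as the VDR-bla antagonist readout. HEK 293T VDR-UAS-bla cells had 16 h at 37C with compound and 3 nM (final) 1-alpha,25-dihydroxyvitamin D3, then 2 h with FRET substrate.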

[13] = qHTS assay to identify small molecule agonists of the NFkB signaling pathway - cell viability counter screen (AID 1159515); also: nearly all actives have a fitted effect of over 55% in size; also: potency is read from the fitted curve at half-maximal effect
Summary of the method: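 5 hr compound treatment of NFkB-bla ME-180 cells (2,000/well, seeded overnight beforehand), followed by reporter substrate for 1.5 hr. CellTiter-Glo added afterward; luminescence after 30 min RT.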

[14] = qHTS assay to identify small molecule agonists of the endoplasmic reticulum stress response signaling pathway - cell viability counter screen (AID 1159517); also: nearly all actives have a fitted effect of over 50% in size; also: potency is read from the fitted curve at half-maximal effect
Summary of the method: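 Luminescence readout: CellTiter-Glo, 30 min RT, same wells as the ESRE-bla reporter read. HeLa ESRE-bla, 1,500 cells/well, o/n 37 C; cpd 5 hr 37 C/5% CO2.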

[15] = target: Nuclear receptor ROR-gamma (Homo sapiens) (UniProt P51449); assay: qHTS assay to identify small molecule antagonists of the retinoid-related orphan receptor gamma (ROR-gamma) signaling pathway (AID 1159521; active = well fitted curve in the direction sought with a large enough effect in the repeat runs; an effect the other way counts as inactive or inconclusive; also: nearly all actives have a fitted effect of over 50% in size; also: potency is read from the fitted curve at half-maximal effect)
Summary of the method: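 Antagonist read-out: drop in luminescence (ONE-Glo) from an RORE-LUC reporter in CHO cells with doxycycline-inducible ROR-gamma; 2 hr compound pretreatment, 1 uM doxycycline, 16 hr incubation at 37 C.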

[16] = qHTS assay to identify small molecule agonists of the AP-1 signaling pathway - cell viability counter screen (AID 1159525); also: nearly all actives have a fitted effect of over 55% in size; also: potency is read from the fitted curve at half-maximal effect
Summary of the method: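 ME-180 AP-1-bla, 2500 cells/well, Opti-MEM + 0.5% dialyzed FBS; overnight 37 °C; cpd 15-pt titration, 5 h 37 °C; CellTiter-Glo 30 min RT; luminescence read; normalised to TOAB and DMSO controls.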

[17] = target: Retinoic acid receptor RXR-alpha (Homo sapiens) (UniProt P19793); assay: qHTS assay to identify small molecule agonists of the RXR signaling pathway (AID 1159527); also: nearly all actives have a fitted effect of over 35% in size
Retinoic acid receptor RXR-alpha (Homo sapiens), sequence (P19793 whole entry, looked up): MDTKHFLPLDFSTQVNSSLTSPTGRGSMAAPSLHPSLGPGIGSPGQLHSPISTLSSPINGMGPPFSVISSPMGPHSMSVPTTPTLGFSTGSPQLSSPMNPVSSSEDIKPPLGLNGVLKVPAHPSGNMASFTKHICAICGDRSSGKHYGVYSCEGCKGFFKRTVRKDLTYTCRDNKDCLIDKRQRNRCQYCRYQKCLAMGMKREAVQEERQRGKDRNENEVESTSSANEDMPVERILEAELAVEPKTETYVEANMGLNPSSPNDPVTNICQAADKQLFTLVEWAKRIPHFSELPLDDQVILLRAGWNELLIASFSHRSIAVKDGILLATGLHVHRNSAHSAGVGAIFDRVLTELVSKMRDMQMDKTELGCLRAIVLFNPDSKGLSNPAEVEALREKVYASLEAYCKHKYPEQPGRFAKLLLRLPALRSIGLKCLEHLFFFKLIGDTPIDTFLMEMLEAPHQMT
Summary of the method: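 Agonist-mode beta-lactamase reporter assay: HEK 293T RXR-alpha-UAS-bla cells treated 16 hr at 37 C with compounds, 9-cis retinoic acid as positive control. LiveBLAzer FRET substrate, 405 nm excitation, 460/530 nm emission.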

[18] = qHTS assay to identify small molecule agonists of the AP-1 signaling pathway (AID 1159526)
[19] = qHTS assay to identify small molecule antagonists of the retinoid-related orphan receptor gamma (ROR-gamma) signaling pathway - cell viability counter screen (AID 1159520; active = well fitted curve in the direction sought with a large enough effect in the repeat runs; an effect the other way counts as inactive or inconclusive; also: nearly all actives have a fitted effect of over 50% in size)
Summary of the method: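 Tet-on ROR gamma CHO cells (1,000/well) were plated 4 hr, given compounds in DMSO for 2 hr at 37 C, then induced with 1 uM final doxycycline for 16 hr. Viability was read as ATP by CellTiter-Glo luminescence after 30 min.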

Measured: Potency

CO[Si](CCCNc1ccccc1)(OC)OC
not listed: [18] | [19]
inactive: all other assays above

ON=C1CCCC1
not listed: [4] | [11] | [15] | [19]
inactive: all other assays above

N/C(=N\N=C\c1ccc(Cl)cc1)N/N=C/c1ccc(Cl)cc1
active: [11] 26.6 µM | [13] 13.4 µM | [14] 23.9 µM | [16] 13.4 µM
inactive: [1] | [5] | [7] | [8] | [9]

CCCCCCCCOc1ccccc1C(=O)Nc1ccc(C(=O)OCC[N+](C)(CC)CC)cc1
active: [1] 26.6 µM | [13] 12 µM | [16] 26.8 µM
inactive: [5] | [7] | [9] | [10] | [11] | [14] | [15]

[Cl][Au]([Cl])[Cl]
inactive: [13] | [14] | [16]
active: [1] 3.09 µM | [3] 9.77 µM | [8] 3.47 µM | [11] 3.89 µM | [12] 11 µM | [15] 5.45 µM

CCN(CC)CCNC(=O)c1c(C)[nH]c(/C=C2\C(=O)Nc3ccc(F)cc32)c1C
inactive: [13] | [16] | [18]
active: [1] 23.7 µM | [3] 4.73 µM | [6] 13.3 µM | [8] 21.1 µM | [11] 29.8 µM | [14] 7.56 µM

CN1CCN(CCC(=O)N2c3ccccc3Sc3ccc(C(F)(F)F)cc32)CC1
active: [1] 11.9 µM | [3] 16.8 µM | [4] 29.8 µM | [8] 33.5 µM | [11] 21.1 µM | [12] 12 µM
inactive: [2] | [7] | [9] | [13] | [14] | [16]

CCCCCCCCOC(=O)c1ccc(O)cc1
inactive: [2] | [6] | [8] | [13] | [17]
active: [1] 48.8 µM | [3] 49 µM | [11] 21.8 µM and 49 µM | [12] 49 µM | [14] 54.9 µM | [16] 54.8 µM

O=C1CCCCCN1SSN1CCCCCC1=O
inactive: [1] | [2] | [3] | [5] | [7] | [8] | [10] | [13] | [14]
active: [15] 24.3 µM

Cc1cc2c(cc1C(F)(F)F)N(C(=O)Nc1ccc(Oc3cccnc3C)nc1)CC2
active: [1] 44.3 µM | [3] 19.8 µM | [6] 35.2 µM | [11] 31.4 µM
inactive: [2] | [7] | [8] | [9] | [12] | [13] | [14]

COC(=O)c1cc(Cl)ccc1OC
not listed: [4] | [5] | [6] | [7] | [14]
inactive: all other assays above

c1cc(C(c2ccc(OCC3CO3)cc2)c2ccc(OCC3CO3)cc2)ccc1OCC1CO1 (stereo not drawn)
active: [1] 54.9 µM
inactive: [3] | [8] | [13] | [14] | [16]

CCCCCCCC/C=C\CCCCCCCCOCCO
active: [1] 17.9 µM | [3] 25.4 µM | [6] 22.6 µM | [8] 28.4 µM | [11] 25.4 µM | [12] 9 µM | [13] 31.9 µM | [14] 31.9 µM | [15] 20 µM | [16] 25.4 µM
